Our source for the Potency values is PubChem BioAssay (NCATS).

The test system of assay [1] is Zika virus NS2B-NS3 protease (unlinked complex). Kind of assay: Primary screen GU Rhodamine qHTS for Zika virus inhibitors: Unlinked NS2B-NS3 protease assay (AID 1347159). Further: nearly all actives have a fitted effect of over 60% in size. Further: potency means the concentration at half of the fitted maximal effect. To be noted: Recombinant ZIKV NS2B-NS3 protease, Rhodamine110 substrate fluorescence; series mostly up to 107 µM. The essentials: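 Compounds, tested up to 114 microM, were incubated for 15 minutes with 25 nM unlinked NS2B-NS3 protease at pH 8.0. Cleavage of 1.5 microM Rhodamine110 substrate was then followed by fluorescence for 15 minutes.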

Assay [2] deals with Zika virus NS2B-NS3 protease (linked construct). Kind of assay: Primary screen NINDS Rhodamine qHTS for Zika virus inhibitors (AID 1347160). Further: nearly all actives have a fitted effect of over 55% in size. To be noted: purified NS2B-NS3 protease, Rhodamine110 substrate fluorescence; series mostly up to 57.1 µM. The essentials:
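Percent inhibition, normalized to uninhibited and enzyme-free controls, is fitted to a 4-parameter Hill equation. Fluorescence change comes from a 15-min cleavage of 1.5 microM bis-peptide Rhodamine110 substrate by 25 nM linked NS2B-NS3 at room temperature.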
Background: In qHTS, concentration-response curves come from the screen itself.

Records with an inconclusive call do not appear. A call without a number means that no potency is given here. Active and inactive are the calls of the source. The call rests on the fitted dose curve; in most records, active means well fitted inhibition curve with a large enough effect; inconclusive means small, poorly fitted or top-dose-only effect; inactive means no such curve, though single readings can be large or run the other way.

As to `CC(CCC1(O)OC2CC3C4CC=C5CC(O[C@@H]6O[C@H](CO)[C@@H](O[C@@H]7O[C@@H](C)[C@H](O)[C@@H](O)[C@H]7O)[C@H](O)[C@H]6O[C@@H]6O[C@@H](C)[C@H](O)[C@@H](O)[C@H]6O)CCC5(C)C4CCC3(C)C2C1C)CO[C@@H]1O[C@H](CO)[C@@H](O)[C@H](O)[C@H]1O` (some centres not stated), the Potency result in assay [1] and in assay [2] was “inactive” each time.
`O=C(Nc1ccccc1C(=O)NC1CCCCNC1=O)c1cc2ccccc2s1` (configuration not stated): the Potency in assay [1] is 31.6 µM (active). Further, the Potency result in assay [2] was “inactive”.
Take `O=C(Nc1ccccc1)N1CCN(c2nc(-c3ccccc3)ns2)CC1`: the Potency result in assay [1] and in assay [2] was “inactive” throughout.
For `O=C(NC1CCN(CCCCC2(C(=O)NCC(F)(F)F)c3ccccc3-c3ccccc32)CC1)c1ccccc1-c1ccc(C(F)(F)F)cc1`, the Potency entry in assay [1] and in assay [2] was “inactive” throughout.
Regarding `COc1cc(N2CCC(N3CCN(C)CC3)CC2)ccc1Nc1ncc(Cl)c(Nc2ccccc2P(C)(C)=O)n1`, the Potency entry in assay [1] and in assay [2] was “inactive” in each case.
As to `Cc1c(NC(=O)OCC2COCCN2)cn2ncnc(Nc3ccc4c(cnn4Cc4cccc(F)c4)c3)c12` (configuration not stated), the Potency entry in assay [1] and in assay [2] was “inactive” in each case.
On to `COc1ccccc1N1CCN(CC[C@@](C)(C(=O)C2CCCCC2)c2ccccc2)CC1`, for which the Potency entry in assay [1] and in assay [2] was “inactive” each time.
Regarding `CC(=O)OC1CC(C)(C(=O)O)CC2C3=CC(=O)C4C5(C)CCC(OC6OC(C(=O)O)C(O)C(O)C6OC6OC(C(=O)O)C(O)C(O)C6O)C(C)(C)C5CCC4(C)C3(C)CCC12C` (configuration not stated), the Potency result in assay [1] and in assay [2] was “inactive” throughout.
As to `O=C(N[C@H]1CCC[C@H](CO)C1)C1CCN(c2nc3cc(Cl)c(-c4ccc(Cl)cc4)cc3o2)CC1`, the Potency entry in assay [1] and in assay [2] was “inactive” each time.
In the case of `COc1c(F)cccc1C(=O)N1C[C@@H](C)CC[C@H]1CNc1ccc(Br)cn1`, the Potency result in assay [1] and in assay [2] was “inactive” throughout.
For the compound `C/C1=C\[C@@H](C)C[C@@H](C)[C@@H](Cc2cnco2)OC(=O)/C(C)=C/[C@@H](C)C[C@@H](C)[C@@H](Cc2cnco2)OC1=O`, the Potency entry in assay [1] and in assay [2] was “inactive” in each case.
Turning to `COC1CCN(c2cccc(-c3cc(NC(C)=O)nc(-n4nc(C)cc4C)n3)n2)CC1`, the Potency entry in assay [1] and in assay [2] was “inactive” in each case.
As for `O=C1Nc2ccccc2-c2nc3ccccc3c(=O)n2-c2c(O)cccc21`, the Potency result in assay [1] and in assay [2] was “inactive” each time.
For the compound `CO[C@@H]1CC(OC2CCC3(C)C(CCC45CCC(C6=CC(=O)OC6)C(C)(CCC43)C5=O)C2)O[C@H](C)[C@@H]1O[C@@H]1O[C@H](CO[C@@H]2O[C@H](CO)[C@@H](O)[C@H](O)[C@H]2O)[C@@H](O)[C@H](O)[C@H]1O` (some centres not stated), the Potency entry in assay [1] and in assay [2] was “inactive” in each case.
Consider `CC(=O)O[C@H]1CC(C)(C)CC2[C@]13CO[C@@]21CCC2[C@@]4(C)CC[C@H](O[C@@H]5OC[C@H](O[C@@H]6O[C@H](CO)[C@@H](O)[C@H](O)[C@H]6O[C@@H]6OC[C@@H](O)[C@H](O)[C@H]6O)[C@H](O)[C@H]5O[C@@H]5O[C@H](CO)[C@@H](O)[C@H](O)[C@H]5O)[C@@](C)(CO)C4CC[C@@]2(C)[C@]1(C)C[C@H]3O` (some centres not stated), for which the Potency entry in assay [1] and in assay [2] was “inactive” in each case.
As for `COc1cc2nc(N3CCN(C(=O)COc4c(OC)cccc4C(C)C)CC3)nc(N)c2cc1OC`, the Potency entry in assay [1] and in assay [2] was “inactive” throughout.
For the compound `Cc1ccc(C2(C(=O)N3CCC(n4nc(-c5ccccc5)oc4=O)CC3)CC2)cc1`, the Potency result in assay [1] and in assay [2] was “inactive” each time.
On to `CC(C)(C[C@@](O)(Cc1cc2ccncc2[nH]1)C(F)(F)F)c1cc(F)ccc1O`, for which the Potency result in assay [1] and in assay [2] was “inactive” throughout.
With `CC(C)=C1C[C@@]2(C)C(=CC1=O)CC[C@@H](OC(=O)/C(C)=C/CO)[C@@H]2C`, the Potency entry in assay [1] and in assay [2] was “inactive” in each case.
As to `N#Cc1ccc2ncnc(NCCc3ccccc3)c2c1`, the Potency entry in assay [1] and in assay [2] was “inactive” in each case.
Consider `C[C@H](CN(C)C)Oc1nc(Nc2cc3cccc(Cl)c3cn2)cnc1C#N`, for which the Potency result in assay [1] and in assay [2] was “inactive” throughout.
Consider `Cc1[nH]c(/C=C2\C(=O)Nc3ccc(F)cc32)c(C)c1C(=O)NCCN1CCCC1`, for which the Potency entry in assay [1] and in assay [2] was “inactive” in each case.
As to `COC1=CC(=O)O/C1=C(/OC)[C@@H]1O[C@H]1c1ccccc1`, the Potency entry in assay [1] and in assay [2] was “inactive” in each case.
For `Cc1cc2sc(NC(=O)Cc3ccccc3)nc2cc1Cl`, the Potency entry in assay [1] and in assay [2] was “inactive” throughout.
Regarding `COc1ccc(OC)c(-c2ccc(NC(=O)c3ccncc3F)cc2)c1`, the Potency result in assay [1] and in assay [2] was “inactive” throughout.
On to `Cc1c(C2=CCN(C(=O)N(C)C(C)C)CC2)nnn1-c1cccnc1F`, for which the Potency entry in assay [1] and in assay [2] was “inactive” each time.
As to `COc1cc(-c2nc(N[C@H](CO)Cc3ccccc3)ccc2C(=O)NCCOc2ccccc2)cc(OC)c1OC`, the Potency result in assay [1] and in assay [2] was “inactive” throughout.
On to `CN1CCN(C2CCN(C(=O)Nc3cc(Oc4ccc(NC(=O)C5(C(=O)Nc6ccc(F)cc6)CC5)c(F)c4)ccn3)CC2)CC1`, for which the Potency result in assay [1] and in assay [2] was “inactive” in each case.
On to `CNCc1cc(-c2ccccc2F)n(S(=O)(=O)c2cccnc2)c1`, for which the Potency entry in assay [1] and in assay [2] was “inactive” in each case.
On to `CCC/C=C\C=C/CCc1cc(O)c([C@@H]2O[C@H](CO)[C@@H](O)[C@H](O)[C@H]2O)c(O)c1C(=O)OC`, for which the Potency result in assay [1] and in assay [2] was “inactive” throughout.
Turning to `CCNC(=O)c1noc(-c2cc(Cl)c(O)cc2O)c1-c1ccc(OC)cc1`, the Potency entry in assay [1] and in assay [2] was “inactive” each time.
